# Activity calls are given as the source filed them.
# How the values were obtained:
# [1] = optical density shifts of acrAB sulA E. coli – strain DRC41, OD650, 48 h, E. coli filamentation inducer project, primary screen (AID 1152); conditions: higher = more signal, called active from +8 up or from −8 down;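 also: E. coli MC1000 strain DRC41 lacking acrAB efflux pump and sulA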
# [2] = probe aLefty1 binding on compound microarray – biochemical, small-molecule microarray, 635/667 nm fluorescence, primary screen (AID 1153); conditions: higher = more signal;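 also: score merges spot fluorescence with signal-to-noise ratio from the scanned slide images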
# [3] = plasmodial surface anion channel blockers, osmotic lysis – cell-based, P. falciparum Indochina, OD700, 1 h, primary screen (AID 1154); conditions: P. falciparum Indochina infected RBC osmotic lysis, higher = more signal, called active from +8 up or from −8 down
# [4] = plasmodial surface anion channel blockers, osmotic lysis – cell-based, P. falciparum Indochina, OD700, 2 h, primary screen (AID 1155);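 also: lysis reports solute entry through the parasite surface anion channel PSAC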; conditions: P. falciparum Indochina infected erythrocytes, higher = more signal, called active from +8 up or from −8 down
# [5] = changes in parasitized red cell lysis, either direction – P. falciparum Indochina, OD700, 3 h, PSAC antagonist project, primary screen (AID 1156); conditions: P. falciparum-infected erythrocytes, osmotic lysis, higher = more signal, called active from +8 up or from −8 down
# [6] = plasmodial surface anion channel blockers, osmotic lysis – cell-based, P. falciparum Indochina, OD700, 18 h, primary screen (AID 1157); conditions: P. falciparum Indochina infected erythrocytes, osmotic lysis OD700, 18 h; higher = more signal, called active from +8 up or from −8 down
# [7] = S6 kinase pathway phospho-S6 level changes – cell-based, A549, cytoblot, luminescence, serum-stimulated, primary screen (AID 1158); conditions: 5 h, higher = more signal;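 also: serum-stimulated A549 lung adenocarcinoma cells; signal is phosphorylated S6 detected by cytoblot immunostaining with HRP secondary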
# [8] = target: NADPH oxidase 2 (Homo sapiens) (UniProt P04839); experiment: compounds shifting NOX2 Amplex Red fluorescence – cell-based, HEK293-NOX2, PMA-stimulated, NOX inhibitor project, primary screen (AID 1159); conditions: 45 min, higher = more signal, called active from +8 up or from −8 down; also: test concentration not given here
# Chain of NADPH oxidase 2 (Homo sapiens) (P04839 whole entry, looked up): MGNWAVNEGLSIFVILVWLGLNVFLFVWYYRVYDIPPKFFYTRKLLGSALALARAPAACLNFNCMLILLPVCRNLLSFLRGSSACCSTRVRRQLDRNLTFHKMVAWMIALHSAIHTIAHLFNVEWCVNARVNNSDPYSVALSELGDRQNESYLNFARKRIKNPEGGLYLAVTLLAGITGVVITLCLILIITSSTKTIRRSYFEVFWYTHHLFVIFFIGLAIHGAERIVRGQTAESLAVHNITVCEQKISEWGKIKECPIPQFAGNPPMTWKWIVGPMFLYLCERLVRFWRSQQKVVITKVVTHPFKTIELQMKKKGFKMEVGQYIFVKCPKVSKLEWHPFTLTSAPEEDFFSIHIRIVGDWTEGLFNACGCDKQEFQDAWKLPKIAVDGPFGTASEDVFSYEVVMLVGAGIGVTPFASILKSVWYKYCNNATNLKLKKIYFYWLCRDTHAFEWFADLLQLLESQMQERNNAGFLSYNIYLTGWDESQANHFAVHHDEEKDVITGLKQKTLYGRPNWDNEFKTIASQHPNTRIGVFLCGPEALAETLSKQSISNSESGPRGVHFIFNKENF
# [9] = target: NADPH oxidase 4 (Homo sapiens) (UniProt Q9NPH5); experiment: compounds shifting NOX4 Amplex Red fluorescence – cell-based, HEK293-NOX4, tetracycline-induced, NOX inhibitor project, primary screen (AID 1160); conditions: HEK293-NOX4, Amplex Red H2O2 fluorescence, 45 min; higher = more signal, called active from +8 up or from −8 down
# Chain of NADPH oxidase 4 (Homo sapiens) (Q9NPH5 whole entry, looked up): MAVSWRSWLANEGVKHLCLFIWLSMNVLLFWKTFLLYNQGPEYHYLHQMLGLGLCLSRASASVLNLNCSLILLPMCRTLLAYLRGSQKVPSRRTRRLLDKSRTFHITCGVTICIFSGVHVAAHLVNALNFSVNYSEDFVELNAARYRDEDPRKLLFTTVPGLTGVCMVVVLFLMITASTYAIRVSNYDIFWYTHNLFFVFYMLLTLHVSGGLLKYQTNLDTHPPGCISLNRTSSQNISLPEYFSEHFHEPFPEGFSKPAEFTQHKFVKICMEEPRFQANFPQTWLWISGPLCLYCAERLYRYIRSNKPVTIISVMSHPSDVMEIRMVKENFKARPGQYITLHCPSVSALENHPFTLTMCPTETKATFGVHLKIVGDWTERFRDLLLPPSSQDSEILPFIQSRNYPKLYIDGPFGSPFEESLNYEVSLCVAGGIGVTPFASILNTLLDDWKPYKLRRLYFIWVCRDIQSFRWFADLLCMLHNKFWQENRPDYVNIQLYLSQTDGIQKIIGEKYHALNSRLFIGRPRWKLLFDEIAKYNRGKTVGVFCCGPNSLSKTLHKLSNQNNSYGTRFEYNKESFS
# [10] = target: NADPH oxidase 5 (Homo sapiens) (UniProt Q96PH1); experiment: compounds shifting NOX5 Amplex Red fluorescence – cell-based, HEK293-NOX5, NOX inhibitor project, primary screen (AID 1161); conditions: HEK293-NOX5, ionomycin, 45 min, higher = more signal
# Chain of NADPH oxidase 5 (Homo sapiens) (Q96PH1 whole entry, looked up): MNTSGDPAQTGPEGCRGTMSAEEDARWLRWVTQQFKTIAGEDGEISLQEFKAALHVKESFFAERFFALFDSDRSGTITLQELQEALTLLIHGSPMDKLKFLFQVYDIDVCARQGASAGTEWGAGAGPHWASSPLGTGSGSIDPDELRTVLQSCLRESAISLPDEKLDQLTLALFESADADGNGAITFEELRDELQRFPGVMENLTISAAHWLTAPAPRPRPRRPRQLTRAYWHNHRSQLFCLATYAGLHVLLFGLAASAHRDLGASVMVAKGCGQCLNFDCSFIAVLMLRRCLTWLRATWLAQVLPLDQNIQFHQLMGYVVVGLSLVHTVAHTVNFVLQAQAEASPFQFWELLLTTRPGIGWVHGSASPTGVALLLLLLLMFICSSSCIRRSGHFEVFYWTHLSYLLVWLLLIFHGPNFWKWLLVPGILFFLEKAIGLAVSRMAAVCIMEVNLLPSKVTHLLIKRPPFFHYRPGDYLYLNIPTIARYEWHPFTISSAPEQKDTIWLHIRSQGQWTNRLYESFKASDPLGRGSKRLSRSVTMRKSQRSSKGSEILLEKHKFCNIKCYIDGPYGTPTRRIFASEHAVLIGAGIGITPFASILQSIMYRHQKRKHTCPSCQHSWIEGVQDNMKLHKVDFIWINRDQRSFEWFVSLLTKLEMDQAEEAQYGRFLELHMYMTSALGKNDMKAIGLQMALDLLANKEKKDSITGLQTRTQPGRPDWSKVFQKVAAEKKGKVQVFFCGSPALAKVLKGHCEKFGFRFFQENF
SMILES,z-score [1],composite z-score [2],z-score [3],z-score [4],z-score [5],z-score [6],z-score [7],z-score [8],z-score [9],z-score [10]
COC(=O)[C@@]1(Cc2ccc(F)cc2)[C@H]2c3cc(C(=O)N4CCCC4)n(C[C@H](O)CO)c3C[C@H]2CN1C(=O)c1ccccc1,-1.62 (inactive),0.873,1.41 (inactive),0.542 (inactive),0.396 (inactive),0.668 (inactive),-0.0929,0.709 (inactive),-0.364 (inactive),-2.49
Cc1ccc(N2C(=O)c3ccccc3[C@@H](C(=O)NCCN3CCOCC3)[C@@H]2c2ccc(CO)cc2)nc1,0.279 (inactive),-0.303,0.443 (inactive),-0.229 (inactive),-0.319 (inactive),0.155 (inactive),-0.334,0.335 (inactive),-0.36 (inactive),-1.86
COCCOC(=O)N1C(=O)[C@@]2(c3cc(C#CCC(C(=O)OC)C(=O)OC)ccc31)[C@H](c1ccc(O)cc1)N1[C@H](c3ccccc3)[C@H](c3ccccc3)OC(=O)[C@H]1[C@@H]2C(=O)N1CCc2cc(OC)c(OC)cc2C1,0.904 (inactive),-0.149,0.442 (inactive),0.0876 (inactive),0.328 (inactive),0.394 (inactive),0.161,1.94 (inactive),0.336 (inactive),1.23
O=C(NCC(F)(F)F)[C@@H]1c2ccccc2C(=O)N(Cc2cc(C(F)(F)F)cc(C(F)(F)F)c2)[C@H]1c1ccc(CO)cc1,0.648 (inactive),0.114,2.54 (inactive),0.0323 (inactive),0.473 (inactive),0.257 (inactive),0.751,0.16 (inactive),0.746 (inactive),1.11
COC(=O)C1=CC(CCCO)=CC(c2ccc(CN3CCCC3)cc2)N(C)C=C1C(=O)OC (stereo not given),0.265 (inactive),0.212,1.77 (inactive),0.422 (inactive),0.587 (inactive),0.155 (inactive),-0.387,0.452 (inactive),0.225 (inactive),0.463
CN1C(=O)C2C(C1=O)C1C=C(CCCO)C2C(C2CC2)N1C (stereo not given),0.667 (inactive),-0.0683,-0.452 (inactive),-0.72 (inactive),0.139 (inactive),-1.17 (inactive),1.82,-0.0367 (inactive),-0.274 (inactive),0.53
CC(C)C[C@H]1NC(=O)CNC(=O)[C@@]23C(=O)N[C@@H](Cc4ccccc4)C2[C@H](C)[C@@]2(C)O[C@H]2C3/C=C/C/C=C\CNC1=O (stereo not given in full),-0.592 (inactive),-0.103,0.392 (inactive),0.41 (inactive),-0.352 (inactive),-0.0621 (inactive),0.662,0.429 (inactive),1.21 (inactive),-0.495
CCOC(=O)C1=CCC(c2ccncc2)N(S(=O)(=O)c2ccc(C)cc2)C1 (stereo not given),0.149 (inactive),0.13,4.24 (inactive),1.29 (inactive),0.488 (inactive),0.953 (inactive),-0.0707,0.168 (inactive),0.432 (inactive),0.0402
CCOC(=O)C1=C[C@@H](C(C)(C)C)N(S(=O)(=O)c2ccc(C)cc2)[C@H]1c1ccc(OC)cc1,-0.0371 (inactive),0.235,1.44 (inactive),1.11 (inactive),0.457 (inactive),0.71 (inactive),-0.454,-1.67 (inactive),0.244 (inactive),1.65
COC(=O)C[C@H]1O[C@]2(C(=O)N(C)c3ccccc32)[C@@H](C)[C@@H]1[Si](C)(C)c1ccccc1,-0.297 (inactive),0.151,1.48 (inactive),0.405 (inactive),1.1 (inactive),0.0591 (inactive),0.252,0.767 (inactive),0.176 (inactive),-1.11
C=CCOC(=O)[C@@H]1[C@H]2C(=O)O[C@H](c3ccccc3)[C@H](c3ccccc3)N2[C@H](c2ccc(OCCOC(=O)[C@@H]3C[C@@H]4C(=O)N[C@@H](CC(C)C)C(=O)N4[C@@H]3c3ccc(O)cc3)cc2)[C@@]12C(=O)Nc1ccc(I)cc12,0.928 (inactive),1.58,1.5 (inactive),0.9 (inactive),4.25 (inactive),0.718 (inactive),0.0764,0.485 (inactive),0.64 (inactive),0.839
CC(C)(C)OC(=O)CC[C@@]1(C(=O)N2CCOCC2)N=C(c2ccc(OCCCO)cc2)O[C@@H]1c1ccccc1CN=[N+]=[N-],0.409 (inactive),0.85,27 (active),14.9 (active),-0.762 (inactive),1.11 (inactive),-0.449,0.825 (inactive),2.1 (inactive),2.05
[N-]=[N+]=NCc1ccccc1[C@H]1OC(c2ccc(OCCCO)cc2)=N[C@@]1(Cc1ccccc1N=[N+]=[N-])C(=O)N1CCOCC1,-0.476 (inactive),0.181,28.3 (active),22 (active),2.5 (inactive),3.77 (inactive),-0.318,-5.55 (inactive),-1.03 (inactive),-2.42
Cc1ccc(S[C@]2(C(=O)NCCN3CCOCC3)CC(=O)N(C(C)C)[C@@H]2c2ccc(CO)cc2I)cc1,3.66 (inactive),0.11,7.56 (inactive),0.308 (inactive),0.651 (inactive),-0.511 (inactive),1.86,-0.491 (inactive),-1.24 (inactive),1.07
CCCCCCCCCCC(O)C1C=CC2C(=O)N(C)C(=O)C2N1Nc1ccccc1 (stereo not given),-2.27 (inactive),-0.206,8.71 (active),3.03 (inactive),0.156 (inactive),2.84 (inactive),-1.28,-0.433 (inactive),-4.22 (inactive),-1.7
C=CCC(OC(C)=O)[C@@H]1[C@@H](N(Cc2ccc(-c3ccccc3)cc2)C(=O)Cc2ccc(OC)cc2)c2cc(OCCCO)ccc2N1C(=O)Cc1ccc(OC)cc1 (stereo not given in full),-0.92 (inactive),0.299,3.76 (inactive),-0.313 (inactive),0.167 (inactive),0.141 (inactive),0.518,-3.55 (inactive),0.194 (inactive),-0.0291
COCCCNC(=O)[C@@]1(CCC(=O)OC(C)(C)C)N=C(c2ccc(OCCCO)cc2)O[C@H]1c1ccccc1,1.41 (inactive),0.0949,12.9 (active),1.15 (inactive),0.384 (inactive),0.566 (inactive),-0.422,-0.865 (inactive),0.388 (inactive),0.188
COC(=O)[C@@]1(Cc2ccc(F)cc2)[C@H]2c3cc(C(=O)N4CCCC4)n(Cc4ccc(C(F)(F)F)nc4)c3C[C@H]2CN1C(=O)c1ccccc1,-0.984 (inactive),0.93,2.37 (inactive),0.229 (inactive),2.16 (inactive),0.716 (inactive),-0.186,0.0745 (inactive),0.488 (inactive),-2.46
C=C(CCCC)/C(=C/C[C@@H](OC(C)=O)c1cccc(OCCO)c1)c1cc(C(=O)OC)ccc1OC,0.198 (inactive),-0.0969,17.4 (active),3.45 (inactive),1.42 (inactive),1.02 (inactive),0.0322,-2.13 (inactive),-1.16 (inactive),-1.88
C=CCNC(=O)[C@@H]1[C@H]2C(=O)O[C@H](c3ccccc3)[C@H](c3ccccc3)N2[C@H](c2ccc(OCCO)cc2)[C@@]12C(=O)Nc1ccc(C#CCNC(N)=O)cc12,-0.582 (inactive),0.124,2.55 (inactive),0.268 (inactive),0.422 (inactive),-0.0239 (inactive),0.386,1.88 (inactive),1.2 (inactive),-0.268
CCCCN1CC=CC23O[C@@H]4C=CCCOC(=O)C4[C@H]2C(=O)N(CCO)[C@@H]3C1=O (stereo not given in full),0.634 (inactive),-0.239,0.506 (inactive),0.303 (inactive),1.21 (inactive),0.211 (inactive),-0.357,1.09 (inactive),0.519 (inactive),0.432
CC(C)c1ccc(NN2C(C(O)c3ccccc3)C=CC3C(=O)N(c4ccccc4)C(=O)C32)cc1 (stereo not given),0.2 (inactive),0.395,4.51 (inactive),1.97 (inactive),0.506 (inactive),1.42 (inactive),-0.396,-0.365 (inactive),-2.49 (inactive),-2.48
